The list is not random: actives were taken first. Their share in the collection is about 2.3%.
H9c2 protect: modulators protecting cardiomyocytes from myocardial damage | H9c2 cardiomyocytes, H2O2 injury protection, ATPLite, 2 h | protection from H2O2 cell death, % at 20 µM | 0.63% of 360,000 active | AID 588492;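 active = compounds giving at least 50% protection of heart cells from peroxide-induced death in the single-dose screen, raw or plate-pattern-corrected value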;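 also: 0% = DMSO wells with peroxide and 100% = DMSO wells without peroxide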
MIN6 prolif: MIN6 beta-cell proliferation induction. MIN6 cells proliferation, ATPlite luminescence, 48 h; cells starved in 0.2% serum; 100% = growth in 10% serum. proliferation, % at 10 µM. 0.29% of 330,000 active;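 active = compounds whose signal lies at least 3.5 SD above the mean of all wells on their plate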;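 also: 0% = DMSO-treated cells in low-serum medium and 100% = 10% serum control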
FAS TE block: inhibitors of human fatty acid synthase thioesterase domain; P49327; recombinant FAS-TE, OMFH fluorogenic substrate, fluorescence endpoint; inhibition, % at 15 µM; 0.67% of 360,000 active;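 active = compounds whose normalised, plate-corrected inhibition of enzyme fluorescence in the single-dose primary screen is 50% or more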;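 also: 0% = DMSO with enzyme and 100% = substrate without enzyme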
m-calpain inh: inhibitors of pig calpain II; inhibition, % at 16 µM; 0.37% of 220,000 active; purified calpain II, fluorogenic peptide substrate, 30 min; AID 1236;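 active = inhibition above about 50%, limit read from the data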
H9c2 TAG inh: triacylglycerol accumulation inhibition; H9c2 cells, Nile Red lipid (TAG) fluorescence; cells loaded with 200 µM oleic acid; inhibition, % at 12.5 µM; 0.66% of 230,000 active;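 active = pattern-corrected inhibition of lipid staining of at least 50% with the nuclear-stain viability signal not falling by more than 50%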;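 also: 0% = DMSO wells and 100% = triacsin C control wells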
aDG glyco up: alpha-DG glycosylation activation; 0.22% of 360,000 active; Pro5-aDG cells, alpha-DG glycosylation AlphaScreen (IIH6); 0% Pro5, 100% B10-LARGE cell signal; activation, % at 10 µM;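 active = activation of at least 8% versus controls, or a plate z-score of at least 8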;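 also: Pro5 are CHO cells carrying HIG-tagged alpha-DG that lacks glycosylation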
FAS-TE inh conf: confirmation of human fatty acid synthase thioesterase inhibitors; recombinant FAS-TE, OMFH fluorogenic substrate, fluorescence; 45% of 2,300 active; inhibition, % at 15 µM; AID 624325; shares compounds with FAS TE block;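 active = compounds inhibiting the enzyme by at least 50% at 15 µM in any one of the replicates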;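 also: 0% = enzyme with DMSO only and 100% = wells lacking enzyme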
Starred values were filed as active, the others as inactive; . = not tested or not shown.

SMILES | H9c2 protect | MIN6 prolif | FAS TE block | m-calpain inh | H9c2 TAG inh | aDG glyco up | FAS-TE inh conf
O=C(Nc1nnc(-c2ccccc2Cl)s1)C1CCN(S(=O)(=O)c2ccc(Cl)cc2)CC1 | 0 | 0 | 72* | -17 | . | 0 | 9
Brc1ccc2nc(-c3ccco3)c(CC3CCCCC3)n2c1 | -6 | . | 0 | . | . | 0 | .
O=C(c1ccco1)N1CCN(C2CN(CCc3ccccc3)S(=O)(=O)C2)CC1 (centres undefined) | 3 | . | -14 | . | . | 0 | .
CN(C)S(=O)(=O)c1ccc(N2CCCC2)c(C(=O)Nc2nc3c(ccc4ccccc43)s2)c1 | 0 | 0 | 92* | -53 | . | 0 | 10
Cc1cccc(C)c1Cn1c(C)c(C(=O)NCc2ccc([N+](=O)[O-])cc2)sc1=O | -2 | . | 61* | . | -41 | 0 | 62*
COc1ccc(C(=O)Nc2nc3c(s2)CCCC3)cc1S(=O)(=O)N1CCCc2ccccc21 | -10 | -4 | 63* | -42 | . | 1 | 17
CC(C)(C)OC(=O)NCCCC[C@H](NC(=O)c1[nH]cnc1C(=O)Nc1ccccc1)C(=O)OC(C)(C)C | 33 | -8 | 69* | 26 | -4 | 1 | 80*
Cc1cc(=O)n2[nH]c(-c3ccc(C(C)(C)C)cc3)cc2n1 | -16 | -6 | 63* | -10 | . | 0 | 44*
C=CCN(CC=C)S(=O)(=O)c1ccc(NC(=S)NC(=O)/C=C/c2ccccc2)cc1 | -12 | -2 | 57* | -5 | -8 | 0 | 10
CC(NC(=O)C12CC3CC(CC(C3)C1)C2)C(=O)N/N=C/C1=C(N2CCOCC2)C(=C\c2ccccc2)/CC1 (centres undefined) | -4 | 0 | 71* | -92 | . | 3 | 9
CCOC(=O)CN(C(=O)CSc1nnc2c(n1)[nH]c1c(C)cc(C)cc12)c1ccccc1 | . | . | . | -63 | . | . | .
Cc1ccc2c(c1)CC1(CN2C)C(=O)OC2(CCCCC2)OC1=O | -4 | 0 | -2 | -9 | -5 | 0 | .
CCSc1nc2ccccc2n1Cc1cccc([N+](=O)[O-])c1 | 13 | 1 | 59* | -33 | -13 | 1 | 20
COc1ccc(NC(=O)c2nc[nH]c2C(=O)N[C@H](C)c2ccccc2)cc1 | 10 | -7 | 56* | 0 | -3 | 0 | 50*
COc1ccc([N+](=O)[O-])cc1NC(=O)C1(c2ccccc2)CCOCC1 | 8 | -2 | 51* | -20 | -2 | 0 | 53*
COCCCn1c(C(=O)N2CCOCC2)cc2c(=O)n3cccc(C)c3nc21 | 4 | 3 | 2 | . | 22 | 0 | .
CCc1cccc(C)c1NC(=O)COC(=O)c1cc([N+](=O)[O-])ccc1N1CCOCC1 | 6 | 4 | 68* | . | -9 | 0 | 69*
CC(C)[C@@H]1CC2=C(C(=O)OC(C)(C)O2)[C@H](CCc2ccccc2)O1 | . | . | 19 | . | . | 0 | .
O=[N+]([O-])c1cccc(NC(=S)NCCc2ccccc2)c1 | -7 | -5 | 65* | 7 | -28 | 2 | 57*
COc1ccc(NC(=O)CN(c2ccc([N+](=O)[O-])cc2)S(=O)(=O)c2ccccc2)c(OC)c1 | 16 | 1 | 70* | 7 | . | 0 | 68*
Cc1cc(=O)oc2cc(OCc3ccc(S(=O)(=O)N4CCOCC4)cc3)ccc12 | -6 | 0 | 67* | -49 | . | 0 | 14
O=C(COC(=O)c1ccc(Cl)nc1)Nc1ccc2c(c1)OCCO2 | -4 | -5 | -4 | . | -14 | 0 | .
O=C(OCCOc1cccc(Cl)c1)c1cc(S(=O)(=O)N2CCCCC2)ccc1N1CCOCC1 | -14 | -7 | 34 | . | -65 | 1 | .
Cc1ccc(S(=O)(=O)N2CCOCC2)cc1NC(=O)c1cc(-c2ccccn2)nc2ccccc12 | 9 | 3 | 4 | -22 | 12 | 0 | .
CC(=O)NNc1nc(-c2ccccc2)cs1 | -4 | -5 | 70* | -67 | -1 | 0 | 55*

Screening data: PubChem BioAssay, several laboratories
